In PubChem BioAssay (NCATS):
Records with an inconclusive call do not appear. The source made the active and inactive calls. Calls come from the whole dose curve; as a rule, active = well fitted cell-killing curve with a large enough effect; inconclusive = small, poorly fitted or top-dose-only effect, or effect the other way; inactive = no such curve, though single readings can be large or run the other way.

Assay: Quantitative High-Throughput drug screen in 47 multiple myeloma cell lines against the NCATS MIPE library collection: L363_DSMZ cell viability assay (AID 1918984); note: nearly all actives have a fitted effect of over 40% in size
Details: L363 myeloma viability, CellTiter-Glo ATP luminescence, 48 h; series mostly up to 45.8 µM
Source text: PI: Beverly A. Mock Ph.D.
Laboratory of Cancer Biology and Genetics,
Center for Cancer Research, National Cancer Institute,
National Institute of Health, Bethesda, Maryland
Drug resistance and disease progression are common in multiple myeloma (MM) patients, underscoring the need for new therapeutic combinations. […] We hypothesized that effective combinations would reduce MYC expression and enhance p16 activity. […] These preclinical data identify potentially useful drug combinations for evaluation in drug-resistant MM and reveal potential mechanisms of combined drug sensitivity.
Described herein is the primary MIPE qHTS used to cherrypick compounds. Validated compounds were then further tested for potential synergistic activiy.
[1] Peat TJ, Gaikwad SM, Dubois W, Gyabaah-Kessie N, Zhang S, Gorjifard S, Phyo Z, Andres M, Hughitt VK, Simpson RM, Miller MA, Girvin AT, Taylor A, Williams D, D'Antonio N, Zhang Y, Rajagopalan A, Flietner E, Wilson K, Zhang X, Shinn P, Klumpp-Thomas C, McKnight C, Itkin Z, Chen L, Kazandijian D, Zhang J, Michalowski AM, Simmons JK, Keats J, Thomas CJ, Mock BA. Drug combinations identified by high-throughput screening promote cell cycle transition and upregulate Smad pathways in myeloma. Cancer Lett. 2023 Aug 1;568:216284. doi: 10.1016/j.canlet.2023.216284. Epub 2023 Jun 24. PMID: 37356470; PMCID: PMC10408729.
SEQUENCE No. (e.g., 1, 2, 3, etc.); […] (e.g., Cells, Incubation, Reagent, etc.); VALUE and DESCRIPTION.
1; Cells; 5 uL; white, solid bottom 1536-well Greiner assay plate.
2; Compounds; 23 nL; Kalypsis pin tool (Wako USA) equipped with a 1536-well pin head to transfer to the assay plates.
3; Incubation; 48 hours; 37C incubation.
4; Reagent;5uL; CellTiter Glo (Promega).
5; Detector; 425V; Luminescence; Viewlux PerkinElmer.
NOTES (numbers refer to Sequence numbers above)
1. The cell-based screening methods employed in this study were like those previously published. Briefly, the corresponding myeloma cell lines were screened in 1,536-well plates with 500 cells, 5-uL per well for inhibition of cell viability (assessed by measuring ATP levels with CellTiterGlo).
2. NCATS MIPE 4.0 library of approved and investigational drugs were added using the Kalypsis pin tool. Wells treated with DMSO only for 100% viability and media only for 0% viability were used as controls.
3. The assay plates were covered and incubated for 48 hours in a 37C, 5% CO2 incubator with controlled humidity.
4. After 48 hours, CellTilter-GloTM luminescent substrate mix (Promega) reagent was added to the assay plate and plates we incubated for 5 min at room temperature.
5. Signal was measured as median relative luminescence units on a ViewLux (PerkinElmer) multiplate reader.
[1] Heske CM, Davis MI, Baumgart JT, Wilson K, Gormally MV, Chen L, Zhang X, Ceribelli M, Duveau DY, Guha R, Ferrer M, Arnaldez FI, Ji J, Tran HL, Zhang Y, Mendoza A, Helman LJ, Thomas CJ. Matrix Screen Identifies Synergistic Combination of PARP Inhibitors and Nicotinamide Phosphoribosyltransferase (NAMPT) Inhibitors in Ewing Sarcoma. Clin Cancer Res. 2017 Dec 1;23(23):7301-7311. doi: 10.1158/1078-0432.CCR-17-1121. Epub 2017 Sep 12. PMID: 28899971; PMCID: PMC6636827.
Potency is the fitted concentration of half-maximal effect.

Q: Which Potency does the source give for `CSCC[C@@H](NC(=O)[C@@H](Cc1ccccc1)NC(=O)CNC(=O)CNC(=O)[C@@H](N)Cc1ccc(O)cc1)C(=O)O` here?
A: Its Potency is “inactive”.

Q: Which Potency does the source give for `O=C(O)CNC(=O)c1c(O)c2ccccc2n(Cc2ccccc2)c1=O` here?
A: Its Potency is “inactive”.

Q: With `CC(C)[C@]12O[C@@H]1[C@@H]1O[C@]13[C@]1(O[C@H]1C[C@@H]1C4=C(CC[C@@]13C)C(=O)OC4)[C@H]2O` as the molecule, how does the Potency read?
A: The Potency was “inactive”.

Q: Which Potency does the source give for `CN1[C@H]2CC(O)C[C@H]1[C@H]1O[C@H]12` (stereo not given in full) here?
A: The Potency was “inactive”.

Q: With `Oc1ccc2c3c1O[C@H]1c4[nH]c5c(c4C[C@@]4(O)[C@@H](C2)N(CC2CC2)CC[C@]314)C[C@@]1(O)[C@H]2Cc3ccc(O)c4c3[C@@]1(CCN2CC1CC1)[C@H]5O4` as the molecule, how does the Potency read?
A: Its Potency is “inactive”.

Q: Which Potency does the source give for `CC(C)N(CCNC(=O)CN1CCCC1=O)C(C)C` here?
A: The Potency was “inactive”.

Q: Which Potency does the source give for `Cc1[nH]nc2ccc(-c3cncc(OC[C@@H](N)Cc4c[nH]c5ccccc45)c3)cc12` here?
A: Its Potency is “inactive”.

Q: For `CC(=CCCC1=CCC(C2=CC(=O)OC2O)OC1O)CCC1=C(C)CCCC1(C)C` (stereo not given), which Potency is on record?
A: The Potency was 2350 nM (active).

Q: Which Potency does the source give for `C1=C2CCCN[C@H]2[C@@H]2C[C@H]1[C@@H]1CCCCN1C2` here?
A: The Potency was “inactive”.

Q: For `COC[C@H]1OC(=O)c2coc3c2[C@@]1(C)C1=C(C3=O)[C@@H]2CC[C@H](O)[C@@]2(C)C[C@@H]1OC(C)=O`, which Potency is on record?
A: Its Potency is 2350 nM (active).

Q: For `CC1(N2CCC(n3c([C@@H]4CCCNC4)nc4ccccc43)CC2)CCCCCCC1`, which Potency is on record?
A: The Potency was 6620 nM (active).

Q: With `CC[C@@H]1[C@@H](C)O[C@@](O)([C@@H](C)[C@H](O)[C@H](C)[C@H]2OC(=O)C=CC=C[C@@H](C)[C@@H]([C@@H](C)[C@@H](O)[C@H](C)[C@@]3(O)C[C@H](O[C@H]4C[C@H](O)[C@H](O)[C@H](C)O4)[C@H](CC)[C@@H](C)O3)OC(=O)C=CC=C[C@@H]2C)C[C@H]1O[C@H]1C[C@H](O)[C@H](O)[C@H](C)O1` as the molecule, how does the Potency read?
A: Its Potency is 372 nM (active).

Q: For `CO[C@H]1CCC(O[C@H]2C[C@H]([C@]3(C)CC[C@]4(C[C@H](O)[C@@H](C)[C@@H]([C@@H](C)C=C(C)C(=O)[C@H](C)C[C@H](C)C(=O)O)O4)O3)O[C@]3(O[C@@H]([C@H]4O[C@@](O)(CO)[C@H](C)C[C@H]4C)C[C@H]3C)[C@H]2C)O[C@H]1C` (stereo not given in full), which Potency is on record?
A: Its Potency is 148 nM (active).

Q: Which Potency does the source give for `CC1=C(O)C(=O)C=C2C1=CC=C1[C@@]2(C)CC[C@@]2(C)[C@@H]3C[C@](C)(C(=O)O)CC[C@]3(C)CC[C@]12C` here?
A: Its Potency is 662 nM (active).

Q: Which Potency does the source give for `C[C@H]1CCCC=CC2C[C@H](O)C[C@@H]2[C@H](O)C=CC(=O)O1` (stereo not given in full) here?
A: The Potency was “inactive”.

Q: For `CCC(=O)OC1CCC2C3CCC4=CC(=O)CC[C@@]4(C)C3CC[C@]12C` (stereo not given in full), which Potency is on record?
A: The Potency was “inactive”.

Q: Which Potency does the source give for `C[C@H]([C@H](O)CCC(C)(C)O)[C@H]1CC[C@@]2(O)C3=CC(=O)[C@@H]4C[C@@H](O)[C@@H](O)C[C@]4(C)[C@@H]3CC[C@]12C` here?
A: Its Potency is “inactive”.

Q: With `O=c1[nH]c2ccccc2n1C1CCN(Cc2ccc(-c3[nH]c4cc5ncnc5cc4nc3-c3ccccc3)cc2)CC1` as the molecule, how does the Potency read?
A: Its Potency is 5900 nM (active).

Q: Which Potency does the source give for `C[C@@H]1CC[C@@]2(OC1)O[C@H]1C[C@H]3[C@@H]4CC=C5C[C@@H](O[C@@H]6O[C@H](CO)[C@@H](O[C@@H]7O[C@@H](C)[C@H](O)[C@@H](O)[C@@H]7O)[C@H](O)[C@@H]6O[C@@H]6O[C@@H](C)[C@H](O)[C@@H](O)[C@@H]6O)CC[C@]5(C)[C@@H]4CC[C@]3(C)[C@@H]1[C@H]2C` here?
A: The Potency was 1870 nM (active).

Q: For `CC(C)[C@H]1C(=O)N[C@H](CO)Cc2c[nH]c3cccc(c23)N1C`, which Potency is on record?
A: The Potency was “inactive”.

Q: For `Cc1c(C(=O)c2cccc3ccccc23)c2cccc3c2n1[C@H](CN1CCOCC1)CO3`, which Potency is on record?
A: Its Potency is 3720 nM (active).

Q: Which Potency does the source give for `CC(C)N[C@@H]1CCn2c(=O)[nH]c3cccc(c32)[C@@H]1O` here?
A: Its Potency is 3320 nM (active).

Q: For `COc1ccc2c(c1)[C@]13CCCCC1C(C2)N(C)CC3` (stereo not given in full), which Potency is on record?
A: Its Potency is “inactive”.

Q: With `Cc1ccccc1-n1c(Cn2ncc3c(N)ncnc32)nc2cccc(C)c2c1=O` as the molecule, how does the Potency read?
A: The Potency was 74.3 nM (active).

Q: Which Potency does the source give for `NC1=NC(=O)N2CC12` (stereo not given) here?
A: Its Potency is 9350 nM (active).

Q: With `COc1ccc(C(=O)c2c(C)n(CCN3CCOCC3)c3cc(I)ccc23)cc1` as the molecule, how does the Potency read?
A: The Potency was 8330 nM (active).

Q: For `CC(=O)N(C)c1cccc(-c2ccnc3c(C(=O)c4cccs4)cnn23)c1`, which Potency is on record?
A: The Potency was “inactive”.

Q: Which Potency does the source give for `COc1cc2cc(c1Cl)N(C)C(=O)C[C@H](OC(=O)C(C)C)[C@]1(C)O[C@H]1[C@H](C)[C@@H]1C[C@@](O)(NC(=O)O1)[C@H](OC)C=CC=C(C)C2` here?
A: The Potency was “inactive”.

Q: For `COc1cc([C@@H]2c3cc4c(cc3[C@@H](O)C3COC(=O)C32)OCO4)cc(OC)c1O` (stereo not given in full), which Potency is on record?
A: The Potency was 13.2 nM (active).

Q: Which Potency does the source give for `Cc1c(C(=O)Nc2cccc(C(F)(F)F)c2)cc(-c2ccccc2)n1CCCN1CCOCC1` here?
A: Its Potency is 5900 nM (active).

Q: For `COc1ccc2c(c[n+](C)c3c4cc5c(cc4ccc23)OCO5)c1OC`, which Potency is on record?
A: The Potency was 4180 nM (active).

Q: For `CCOP(=O)(OCC)C(C)NC(=O)N(CCCl)N=O` (stereo not given), which Potency is on record?
A: The Potency was “inactive”.

Q: For `CC[C@@]1(O)C(=O)OCc2c1cc1n(c2=O)Cc2cc3ccccc3nc2-1`, which Potency is on record?
A: Its Potency is 296 nM (active).

Q: For `COC1=C[C@@H]2[C@@H]3Cc4ccc(OC)c(O)c4[C@]2(CCN3C)CC1=O`, which Potency is on record?
A: Its Potency is 2960 nM (active).

Q: With `O=C1C=CC[C@@H]2[C@H]3CCCN4CCC[C@@H](CN12)[C@@H]34` as the molecule, how does the Potency read?
A: Its Potency is “inactive”.

Q: With `CN1CCN(c2ccc([N+](=O)[O-])c3no[n+]([O-])c23)CC1` as the molecule, how does the Potency read?
A: The Potency was 8330 nM (active).

Q: For `CN(C)NC(=O)CCC(=O)O`, which Potency is on record?
A: The Potency was “inactive”.

Q: For `O=C(Nc1ccncc1)C(=O)c1cn(Cc2ccc(Cl)cc2)c2ccccc12`, which Potency is on record?
A: Its Potency is 13.2 nM (active).

Q: With `C[C@@H]1O[C@@H](O[C@@H]2C=C3CC[C@@H]4[C@@H](CC[C@]5(C)[C@H](c6ccc(=O)oc6)CC[C@@]45O)[C@@]3(C)CC2)[C@H](O)[C@H](O)[C@H]1O` as the molecule, how does the Potency read?
A: Its Potency is 8.3 nM (active).

Q: With `COc1ccc2c(c1)CN(C)CC2c1ccc(Cl)c(Cl)c1` (stereo not given) as the molecule, how does the Potency read?
A: The Potency was 13200 nM (active).
